The source made the active and inactive calls. The calls were made as follows: active = hit-call score of the fitted dose curve at least 0.9, where 1 is the maximum; inactive = score below 0.9.
Legend:
[1] = ATG_GRE_CIS: Attagene CIS-FACTORIAL HepG2 Assay for human Glucocorticoid Response Elements (GRE) (AID 2282947); settings: HepG2 GRE cis-reporter, Attagene multiplex mRNA; actives raise or lower the signal
Method in brief: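 Reporter transcripts read by RT-PCR with capillary electrophoresis fluorescence after a 24 h chemical exposure of HepG2 cells transiently transfected with multiple cis-element reporter units. Gain or loss fitted against DMSO.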

[2] = ATG_ISRE_CIS: Attagene CIS-FACTORIAL HepG2 Assay for human Interferon Regulatory Factor 1 (IRF1) binding to an Interferon-Stimulated Response Element (ISRE) (AID 2282948); settings: HepG2 ISRE cis-reporter (Attagene), mRNA transcription readout; actives raise or lower the signal
Method in brief: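 Multiplexed mRNA reporter readout in human liver HepG2 cells: cis-element-driven reporters transfected, compound added for 24 h, transcripts amplified, fluorescently labelled and sized by capillary electrophoresis; curve fitting bidirectional against DMSO.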

[3] = ATG_M_32_CIS: Attagene CIS-FACTORIAL HepG2 Assay for M32 Transcription Factor (Internal Marker) (AID 2282949); settings: HepG2 Attagene cis-factorial M32 reporter, mRNA; actives raise or lower the signal;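 also: background control marker of the multiplexed CIS panel rather than a real target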
Method in brief: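 HepG2 transfectants (cis-regulated reporter transcription units) dosed 24 h. Reporter mRNA by RT-PCR plus CE, analysed as gain or loss relative to DMSO.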

[4] = ATG_M_06_CIS: Attagene CIS-FACTORIAL HepG2 Assay for M06 Transcription Factor (Internal Marker) (AID 2282950); settings: HepG2 Attagene CIS-FACTORIAL M06 internal marker reporter; actives raise or lower the signal
Method in brief: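 Internal background marker within multiplexed cis-reporter HepG2 system. Cells transiently transfected, dosed 24 h; reporter mRNA measured by RT-PCR, HpaI digestion and capillary electrophoresis. Bidirectional fit relative to DMSO.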

[5] = biological target: Hypoxia-inducible factor 1-alpha (Homo sapiens) (UniProt Q16665); test: ATG_HIF1a_CIS: Attagene CIS-FACTORIAL HepG2 Assay for human Hypoxia Inducible Factor 1 (HIF1A) (AID 2282951); settings: HepG2 Attagene cis-factorial HIF1a reporter transcription; actives raise or lower the signal
Method in brief: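 Dosed 24 h, transfected HepG2 cells yielded total RNA whose reporter transcripts were RT-PCR-amplified and sized by capillary electrophoresis using fluorescent labelling; DMSO defined baseline, with gain and loss of signal both fitted.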

[6] = biological target: Hepatocyte nuclear factor 6 (Homo sapiens) (UniProt Q9UBC0); test: ATG_HNF6_CIS: Attagene CIS-FACTORIAL HepG2 Assay for human Hepatocyte Nuclear Factor 6 (HNF6) (AID 2282952); settings: HepG2 Attagene cis-factorial HNF6 reporter transcription; actives raise or lower the signal
Method in brief: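 First, HepG2 cells were transfected with the multiplexed cis reporter library and dosed with chemical for 24 h. Next, RNA was reverse-transcribed, PCR-amplified and fluorescently labelled. Finally, HpaI-digested fragments were read by capillary electrophoresis.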

[7] = biological target: Heat shock factor protein 1 (Homo sapiens) (UniProt Q00613); test: ATG_HSE_CIS: Attagene CIS-FACTORIAL HepG2 Assay for human Heat Shock Transcription Factor 1 (HSE) (AID 2282953); settings: HepG2 HSE cis-reporter, Attagene RNA transcription; actives raise or lower the signal
Method in brief: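 HepG2 cells transfected with cis-promoter reporter units sensing endogenous transcription factor activity; reporter mRNA quantified 24 h post-dose by RT-PCR and capillary electrophoresis of 6-FAM-labelled products. Bidirectional fitting against DMSO.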

[8] = ATG_MRE_CIS: Attagene CIS-FACTORIAL HepG2 Assay for human Metal Responsive Element (MRE) (AID 2282954); settings: HepG2 MRE cis-reporter transcription, Attagene multiplex; actives raise or lower the signal
Method in brief: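 Endogenous MRE-dependent transcription read as reporter mRNA in transiently transfected human HepG2 cells at 24 h. RNA reverse-transcribed, PCR-amplified, labelled and resolved by capillary electrophoresis; gain or loss relative to DMSO.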

[9] = biological target: Paired box protein Pax-6 (Homo sapiens) (UniProt P26367); test: ATG_Pax6_CIS: Attagene CIS-FACTORIAL HepG2 Assay for human Paired Box 6 (PAX6) (AID 2282956); settings: HepG2 CIS-FACTORIAL PAX6 reporter transcription, RNA readout; actives raise or lower the signal
Method in brief: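 Fluorescent RT-PCR products separated by capillary electrophoresis report PAX6-linked promoter mRNA in HepG2 cells 24 h post-dose. Curves fitted bidirectionally, DMSO as negative control.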

[10] = ATG_PXRE_CIS: Attagene CIS-FACTORIAL HepG2 Assay for human Pregnane X Receptor Element (PXRE) (AID 2282957); settings: HepG2 Attagene CIS-FACTORIAL PXRE reporter, mRNA; actives raise or lower the signal
Method in brief: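 After a 24 h chemical incubation, total RNA from transfected HepG2 cells was reverse-transcribed and reporter cDNA amplified, FAM-labeled, HpaI-digested and sized by capillary electrophoresis. DMSO served as baseline for bidirectional curve fitting.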

[11] = ATG_PPRE_CIS: Attagene CIS-FACTORIAL HepG2 Assay for human Peroxisome Proliferator-activated Response Element (PPRE) (AID 2282958); settings: HepG2 PPRE cis-element reporter, Attagene transcription factor profiling; actives raise or lower the signal
Method in brief: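 Measured endpoint: PPRE-controlled reporter mRNA, detected by RT-PCR and capillary electrophoresis fluorescence, from transiently transfected HepG2 cells 24 h after dosing. Curves fitted in both directions using DMSO baseline.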

[12] = ATG_RORE_CIS: Attagene CIS-FACTORIAL HepG2 Assay for human RAR-related Orphan Receptor Element (RORE) (AID 2282959); settings: HepG2 Attagene cis-factorial RORE reporter, mRNA; actives raise or lower the signal
Method in brief: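 Transiently transfected HepG2 reporter cells were treated 24 h. Reporter transcripts were detected by RT-PCR and capillary electrophoresis, with bidirectional fitting against DMSO.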

[13] = ATG_Sox_CIS: Attagene CIS-FACTORIAL HepG2 Assay for human SRY-box transcription factor (SOX) (AID 2282960); settings: HepG2 Attagene cis-factorial SOX reporter, mRNA; actives raise or lower the signal
Method in brief: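 Gain- or loss-of-signal endpoint, fitted bidirectionally with DMSO as negative control. Based on reporter mRNA from transfected HepG2 cells harvested 24 h post-treatment and quantified via RT-PCR and capillary electrophoresis.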

[14] = biological target: Transcription factor Sp1 (Homo sapiens) (UniProt P08047); test: ATG_Sp1_CIS: Attagene CIS-FACTORIAL HepG2 Assay for human Specificity Protein 1 (Sp1) (AID 2282961); settings: HepG2 Sp1 cis-reporter transcription, actives raise or lower the signal
Method in brief: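 Endpoint reflects endogenous Sp1 transcriptional activity, not an exogenous fusion protein: HepG2 cells with transfected cis-regulated reporters, 24 h dosing, RT-PCR/capillary electrophoresis mRNA read-out, DMSO-normalised bidirectional fit.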

[15] = ATG_SREBP_CIS: Attagene CIS-FACTORIAL HepG2 Assay for human Sterol Regulatory Element Binding (SREBP) (AID 2282962); settings: HepG2 Attagene cis-factorial SREBP reporter, mRNA; actives raise or lower the signal
Method in brief: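 Endogenous factor activity is measured in HepG2 through multiplexed reporter units under cis-element control. Following a 24 h incubation, reporter transcripts are reverse-transcribed, PCR-amplified and sized by capillary electrophoresis; activity is fitted in both directions relative to DMSO.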

[16] = ATG_TA_CIS: Attagene CIS-FACTORIAL HepG2 Assay for human TA Basal Promoter (AID 2282964); settings: HepG2 Attagene CIS-factorial TA basal promoter reporter; actives raise or lower the signal
Method in brief: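 HepG2 cells transiently transfected with multiple reporter units under cis promoter elements, reporting endogenous transcription factor activity; this endpoint tracks the TA basal promoter as background control. Reporter mRNA after 24 h dosing measured by RT-PCR/capillary electrophoresis; bidirectional fits versus DMSO.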

[17] = ATG_TCF_b_cat_CIS: Attagene CIS-FACTORIAL HepG2 Assay for human T-Cell-Factor with beta-catenin (TCF/b-cat) (AID 2282965); settings: HepG2 TCF/beta-catenin cis-reporter transcription, actives raise or lower the signal
Method in brief: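 Endogenous TCF/LEF activity read as reporter transcript level via RT-PCR and capillary electrophoresis fluorescence in transfected HepG2, 24 h exposure; gain or loss of signal fitted against DMSO controls.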

[18] = ATG_PBREM_CIS: Attagene CIS-FACTORIAL HepG2 Assay for human Phenobarbital-responsive Enhancer Module (PBREM) (AID 2282955); settings: HepG2 PBREM cis-reporter, Attagene multiplexed transcription; actives raise or lower the signal
Method in brief: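 Transfected liver-derived HepG2 cells exposed 24 h; PBREM reporter transcript quantified via RT-PCR and capillary electrophoresis, with activity in either direction referenced to DMSO.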

[19] = biological target: Signal transducer and activator of transcription 3 (Homo sapiens) (UniProt P40763); test: ATG_STAT3_CIS: Attagene CIS-FACTORIAL HepG2 Assay for human Signal Transducer and Activator of Transcription 3 (STAT3) (AID 2282963); settings: HepG2, Attagene cis-factorial STAT3 reporter transcription; actives raise or lower the signal
Method in brief: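 Readout is reporter transcript quantified by RT-PCR and capillary electrophoresis, with 6-FAM primer extension and HpaI digestion. Total RNA is taken 24 h after dosing transiently transfected HepG2 carrying cis-regulated reporter units. Bidirectional fit against DMSO.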

Measured: AC50

Signal transducer and activator of transcription 3 (Homo sapiens), sequence (P40763 whole entry, looked up): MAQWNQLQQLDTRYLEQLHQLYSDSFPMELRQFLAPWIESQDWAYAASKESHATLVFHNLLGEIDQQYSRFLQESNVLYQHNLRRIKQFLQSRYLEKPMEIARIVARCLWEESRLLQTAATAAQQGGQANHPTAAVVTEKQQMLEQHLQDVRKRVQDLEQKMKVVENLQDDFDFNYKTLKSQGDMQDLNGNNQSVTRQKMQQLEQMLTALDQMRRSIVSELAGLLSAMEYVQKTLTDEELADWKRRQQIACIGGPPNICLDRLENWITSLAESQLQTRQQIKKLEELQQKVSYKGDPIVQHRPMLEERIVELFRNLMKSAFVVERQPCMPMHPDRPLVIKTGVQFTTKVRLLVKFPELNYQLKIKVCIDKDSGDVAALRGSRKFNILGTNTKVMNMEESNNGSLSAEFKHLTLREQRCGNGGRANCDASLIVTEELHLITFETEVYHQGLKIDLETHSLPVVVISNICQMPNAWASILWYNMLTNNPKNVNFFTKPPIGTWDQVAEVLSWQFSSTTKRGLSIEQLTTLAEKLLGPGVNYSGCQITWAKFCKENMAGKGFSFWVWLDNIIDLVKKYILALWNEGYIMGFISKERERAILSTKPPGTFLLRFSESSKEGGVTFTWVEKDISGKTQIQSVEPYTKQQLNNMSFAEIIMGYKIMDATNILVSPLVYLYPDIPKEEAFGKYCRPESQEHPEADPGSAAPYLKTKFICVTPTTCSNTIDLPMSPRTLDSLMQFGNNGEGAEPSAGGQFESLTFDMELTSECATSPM
Hypoxia-inducible factor 1-alpha (Homo sapiens), sequence (Q16665 whole entry, looked up): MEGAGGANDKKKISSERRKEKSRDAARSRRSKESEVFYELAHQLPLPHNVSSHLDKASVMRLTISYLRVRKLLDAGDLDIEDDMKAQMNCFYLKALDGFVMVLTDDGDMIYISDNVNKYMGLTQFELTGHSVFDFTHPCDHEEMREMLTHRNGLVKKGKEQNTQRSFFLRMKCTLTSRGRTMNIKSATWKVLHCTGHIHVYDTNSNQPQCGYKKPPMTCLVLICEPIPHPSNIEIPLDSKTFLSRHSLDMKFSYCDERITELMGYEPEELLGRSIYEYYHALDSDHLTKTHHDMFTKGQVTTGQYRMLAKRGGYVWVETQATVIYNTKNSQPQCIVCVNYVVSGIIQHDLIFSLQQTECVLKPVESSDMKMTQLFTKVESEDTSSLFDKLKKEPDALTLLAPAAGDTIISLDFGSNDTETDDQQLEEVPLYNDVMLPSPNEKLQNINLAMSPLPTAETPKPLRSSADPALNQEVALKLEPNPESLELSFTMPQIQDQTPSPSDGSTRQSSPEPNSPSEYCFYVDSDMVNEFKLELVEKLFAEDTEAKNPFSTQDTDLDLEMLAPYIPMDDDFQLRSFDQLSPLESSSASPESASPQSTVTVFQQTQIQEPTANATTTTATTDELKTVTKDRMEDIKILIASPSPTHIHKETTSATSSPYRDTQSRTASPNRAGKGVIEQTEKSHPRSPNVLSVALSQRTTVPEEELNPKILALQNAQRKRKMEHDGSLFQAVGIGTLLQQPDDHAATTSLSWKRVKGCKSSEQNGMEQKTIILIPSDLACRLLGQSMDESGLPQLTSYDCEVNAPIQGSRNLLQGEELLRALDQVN
Paired box protein Pax-6 (Homo sapiens), sequence (P26367 whole entry, looked up): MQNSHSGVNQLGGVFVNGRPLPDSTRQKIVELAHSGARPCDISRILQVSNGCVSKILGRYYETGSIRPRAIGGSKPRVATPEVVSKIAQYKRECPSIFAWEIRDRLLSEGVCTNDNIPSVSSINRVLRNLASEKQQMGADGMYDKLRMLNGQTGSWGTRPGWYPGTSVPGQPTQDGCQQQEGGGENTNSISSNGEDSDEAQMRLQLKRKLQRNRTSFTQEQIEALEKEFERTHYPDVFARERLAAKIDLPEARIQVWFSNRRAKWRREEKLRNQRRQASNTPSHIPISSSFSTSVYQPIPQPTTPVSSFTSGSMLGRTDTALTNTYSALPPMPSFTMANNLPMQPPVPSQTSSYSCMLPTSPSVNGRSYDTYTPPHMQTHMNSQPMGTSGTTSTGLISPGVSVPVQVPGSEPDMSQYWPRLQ
Heat shock factor protein 1 (Homo sapiens), sequence (Q00613 whole entry, looked up): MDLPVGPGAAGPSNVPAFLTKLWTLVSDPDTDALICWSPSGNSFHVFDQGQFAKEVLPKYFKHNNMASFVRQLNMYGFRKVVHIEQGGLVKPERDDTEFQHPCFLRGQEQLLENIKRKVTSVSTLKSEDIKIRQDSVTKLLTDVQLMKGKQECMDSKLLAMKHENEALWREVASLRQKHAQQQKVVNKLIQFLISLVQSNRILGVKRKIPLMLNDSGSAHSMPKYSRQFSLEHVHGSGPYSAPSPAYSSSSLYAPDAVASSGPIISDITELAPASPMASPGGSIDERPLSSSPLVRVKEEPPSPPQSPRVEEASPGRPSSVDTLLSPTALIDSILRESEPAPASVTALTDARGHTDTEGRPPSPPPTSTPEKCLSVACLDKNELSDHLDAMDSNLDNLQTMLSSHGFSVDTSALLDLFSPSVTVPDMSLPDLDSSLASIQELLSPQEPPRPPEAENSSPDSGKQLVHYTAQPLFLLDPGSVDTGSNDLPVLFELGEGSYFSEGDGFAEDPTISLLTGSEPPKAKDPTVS
Hepatocyte nuclear factor 6 (Homo sapiens), sequence (Q9UBC0 whole entry, looked up, the tested form may be a part): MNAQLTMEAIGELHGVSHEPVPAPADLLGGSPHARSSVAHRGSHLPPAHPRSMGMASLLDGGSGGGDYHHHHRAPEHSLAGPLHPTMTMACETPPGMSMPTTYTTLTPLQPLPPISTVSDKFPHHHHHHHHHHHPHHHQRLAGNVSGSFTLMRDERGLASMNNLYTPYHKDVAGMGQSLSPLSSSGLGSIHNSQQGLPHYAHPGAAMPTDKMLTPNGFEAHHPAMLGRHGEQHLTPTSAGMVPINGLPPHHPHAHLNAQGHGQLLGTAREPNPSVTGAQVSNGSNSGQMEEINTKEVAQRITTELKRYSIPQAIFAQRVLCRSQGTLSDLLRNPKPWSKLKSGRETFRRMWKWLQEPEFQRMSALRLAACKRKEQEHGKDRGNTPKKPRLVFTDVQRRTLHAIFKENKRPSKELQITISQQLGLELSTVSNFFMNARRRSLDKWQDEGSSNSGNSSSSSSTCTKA
Transcription factor Sp1 (Homo sapiens), sequence (P08047 whole entry, looked up, the tested form may be a part): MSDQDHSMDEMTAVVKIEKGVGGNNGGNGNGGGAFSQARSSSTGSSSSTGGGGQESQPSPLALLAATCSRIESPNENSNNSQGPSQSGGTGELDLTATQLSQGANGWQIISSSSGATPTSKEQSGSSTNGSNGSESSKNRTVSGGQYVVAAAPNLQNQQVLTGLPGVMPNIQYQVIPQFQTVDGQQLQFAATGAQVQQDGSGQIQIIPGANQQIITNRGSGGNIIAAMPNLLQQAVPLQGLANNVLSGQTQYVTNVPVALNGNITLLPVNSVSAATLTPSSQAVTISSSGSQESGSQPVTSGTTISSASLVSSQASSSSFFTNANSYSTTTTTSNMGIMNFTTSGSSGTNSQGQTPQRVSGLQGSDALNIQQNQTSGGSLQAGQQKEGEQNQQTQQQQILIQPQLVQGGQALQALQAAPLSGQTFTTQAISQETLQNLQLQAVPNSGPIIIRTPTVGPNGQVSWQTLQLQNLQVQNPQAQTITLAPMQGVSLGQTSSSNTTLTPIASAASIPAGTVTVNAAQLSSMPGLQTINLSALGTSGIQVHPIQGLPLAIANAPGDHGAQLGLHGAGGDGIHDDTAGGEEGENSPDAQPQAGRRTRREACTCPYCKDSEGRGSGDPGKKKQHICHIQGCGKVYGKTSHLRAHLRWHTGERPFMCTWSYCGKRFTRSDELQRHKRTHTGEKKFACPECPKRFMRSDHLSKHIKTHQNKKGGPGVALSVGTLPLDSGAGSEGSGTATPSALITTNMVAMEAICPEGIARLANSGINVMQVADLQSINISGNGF

N[C@@H](Cc1c[nH]c2ccccc12)C(=O)O
inactive: [1] | [2] | [3] | [4] | [6] | [7] | [8] | [9] | [10] | [11] | [12] | [13] | [14] | [15] | [16]
active: [5] 27.3 µM

CC(=O)OCC(COC(C)=O)OC(C)=O
inactive: [1] | [2] | [3] | [4] | [5] | [6] | [7] | [8] | [9] | [10] | [11] | [12] | [13] | [14] | [15] | [16] | [17]

C/C=C/c1ccc(OC)cc1
inactive: [2] | [3] | [4] | [5] | [6] | [7] | [8] | [18] | [9] | [10] | [11] | [12] | [13] | [14] | [15] | [16] | [17]

CCCC[C@H]1CN(CC2CCOCC2)C(=O)OC12CCN(C1(C)CCN(C(=O)c3c(C)ncnc3C)CC1)CC2
inactive: [2] | [3] | [4] | [5] | [6] | [8] | [18] | [9] | [10] | [11] | [12] | [13] | [14] | [15] | [16] | [17]

CC(=O)O
inactive: [2] | [3] | [4] | [5] | [6] | [8] | [9] | [10] | [13] | [14] | [15] | [19] | [16]

CCC(C)N(C)C(=O)c1cc2ccccc2c(-c2ccccc2Cl)n1 (stereo not drawn)
inactive: [3] | [4] | [6] | [13] | [14] | [15]
active: [2] 89 µM | [7] 101 µM | [8] 97.4 µM | [9] 63 µM | [10] 0.135 µM | [11] 106 µM | [12] 46.9 µM | [16] 44.3 µM | [17] 41.7 µM

CCCCCCCC(=O)OC
inactive: [2] | [3] | [4] | [6] | [7] | [8] | [18] | [9] | [10] | [11] | [12] | [13] | [14] | [15] | [19] | [16]
active: [5] 68.3 µM

O=NO
inactive: [2] | [3] | [4] | [5] | [6] | [7] | [8] | [18] | [9] | [10] | [11] | [12] | [13] | [14] | [15] | [19] | [16]
